Inconclusive results are not listed. Active and inactive are the calls of the source. Unless noted, calls come from the whole dose curve; as a rule, active = well fitted curve in the direction sought with a large enough effect in the repeat runs; inconclusive = weak or mixed curves; inactive = no such curve, though single readings can be large; an effect the other way counts as inactive or inconclusive.
Experiments:
[1] = qHTS assay to identify small molecule antagonists of the estrogen related receptor (ERR) signaling pathway from Tox21 library - cell viability counter screen (AID 1224834); note: nearly all actives have a fitted effect of over 30% in size
In short: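 Multiplexed viability counter screen in ERR cells: 17.5 h compound exposure at 37 C, CellTiter-Fluor added, 30 min at 37 C/5% CO2, fluorescence read.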

[2] = molecular target: Luciferin 4-monooxygenase (Photinus pyralis) (UniProt P08659); assay: qHTS assay to identify small molecule inhibitors of firefly luciferase (AID 1224835); note: nearly all actives have a fitted effect of over 25% in size
Chain of Luciferin 4-monooxygenase (Photinus pyralis) (P08659 whole entry, looked up): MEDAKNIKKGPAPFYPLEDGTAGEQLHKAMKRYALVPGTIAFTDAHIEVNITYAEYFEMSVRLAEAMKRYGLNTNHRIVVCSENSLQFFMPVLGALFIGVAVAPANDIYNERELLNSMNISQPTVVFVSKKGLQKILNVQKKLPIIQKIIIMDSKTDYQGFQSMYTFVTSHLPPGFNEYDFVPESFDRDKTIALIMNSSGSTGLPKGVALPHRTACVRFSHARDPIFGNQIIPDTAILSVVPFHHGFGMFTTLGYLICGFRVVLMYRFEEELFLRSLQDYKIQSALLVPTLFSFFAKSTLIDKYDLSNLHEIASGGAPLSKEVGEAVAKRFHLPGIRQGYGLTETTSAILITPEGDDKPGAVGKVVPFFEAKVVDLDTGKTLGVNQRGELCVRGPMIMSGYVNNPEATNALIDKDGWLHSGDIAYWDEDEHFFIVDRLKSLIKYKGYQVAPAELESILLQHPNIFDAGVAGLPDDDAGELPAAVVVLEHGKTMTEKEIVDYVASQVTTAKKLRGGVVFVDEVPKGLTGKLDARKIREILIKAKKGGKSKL
In short: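 Inhibition of purified Photinus luciferase is measured by luminescence. Substrate levels (D-luciferin, ATP) sit at their KM values. Each compound is tested in a concentration series.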

[3] = qHTS assay to identify small molecule agonists of the constitutive androstane receptor (CAR) signaling pathway - cell viability counter screen (AID 1224836); note: nearly all actives have a fitted effect of over 45% in size
In short: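 23 h treatment, 37 C, 5% CO2. Cell line: HepG2 stably expressing hCAR with a CYP2B6-2.2kb construct. Co-treatment: PK11195, 0.75 uM final. Read-out: CellTiter-Fluor fluorescence intensity.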

[4] = qHTS assay to identify small molecule antagonists of the constitutive androstane receptor (CAR) signaling pathway - cell viability counter screen (AID 1224837); note: nearly all actives have a fitted effect of over 45% in size
In short: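 Read-out: CellTiter-Fluor fluorescence after 23 hr at 37 C/5% CO2. Cells: HepG2 double-stable for hCAR and CYP2B6-2.2kb. Compounds tested at 15 concentrations in the presence of CITCO, final concentration 50 nM.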

[5] = qHTS assay to identify small molecule antagonists of the estrogen related receptor signaling pathway with the pleiotropic PPARgamma coactivator (PGC) from Tox21 10K library - cell viability counter screen (AID 1224840; active = well fitted cell-killing curve with a large enough effect in the repeat runs, not every such curve was filed as active; note: nearly all actives have a fitted effect of over 40% in size)
In short: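 Fluorescence read-out of CellTiter-Fluor viability reagent, added after cells had been exposed to compound in DMSO for 17.5 h at 37 C; 30 min development at 37 C/5% CO2. Cells: PGC/ERR line, 2,000/well.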

[6] = qHTS assay to identify small molecule antagonists of the estrogen related receptor signaling pathway with the pleiotropic PPARgamma coactivator (PGC) from Tox21 10K library (AID 1224841; call rule not given here; note: actives are mostly falling curves and most rising ones were filed inactive; nearly all actives have a fitted effect of over 50% in size)
In short: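 Luminescence read-out (One-Glo luciferase reagent, 30 min at room temperature) from PGC/ERR cells exposed to DMSO-dissolved test compounds for 18 h at 37 C; cells, 2,000 per well, had been preincubated 6 h before compound transfer.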

[7] = qHTS assay to identify small molecule agonists of the estrogen related receptor signaling pathway with the pleiotropic PPARgamma coactivator (PGC) from Tox21 10K library (AID 1224842); note: nearly all actives have a fitted effect of over 15% in size
In short: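 Luminescence from One-Glo (30 min, room temperature) measured after PGC/ERR cells had 18 h at 37 C with pinned compound (23 nL in DMSO). Cells had been seeded at 2,000 per well and pre-incubated 6 h.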

[8] = molecular target: Thyrotropin receptor (Homo sapiens) (UniProt P16473); assay: qHTS assay to identify small molecule agonists of the thyroid stimulating hormone receptor (TSHR) signaling pathway (AID 1224843; calls by dose curve; note: nearly all actives have a fitted effect of over 45% in size)
Chain of Thyrotropin receptor (Homo sapiens) (P16473 whole entry, looked up): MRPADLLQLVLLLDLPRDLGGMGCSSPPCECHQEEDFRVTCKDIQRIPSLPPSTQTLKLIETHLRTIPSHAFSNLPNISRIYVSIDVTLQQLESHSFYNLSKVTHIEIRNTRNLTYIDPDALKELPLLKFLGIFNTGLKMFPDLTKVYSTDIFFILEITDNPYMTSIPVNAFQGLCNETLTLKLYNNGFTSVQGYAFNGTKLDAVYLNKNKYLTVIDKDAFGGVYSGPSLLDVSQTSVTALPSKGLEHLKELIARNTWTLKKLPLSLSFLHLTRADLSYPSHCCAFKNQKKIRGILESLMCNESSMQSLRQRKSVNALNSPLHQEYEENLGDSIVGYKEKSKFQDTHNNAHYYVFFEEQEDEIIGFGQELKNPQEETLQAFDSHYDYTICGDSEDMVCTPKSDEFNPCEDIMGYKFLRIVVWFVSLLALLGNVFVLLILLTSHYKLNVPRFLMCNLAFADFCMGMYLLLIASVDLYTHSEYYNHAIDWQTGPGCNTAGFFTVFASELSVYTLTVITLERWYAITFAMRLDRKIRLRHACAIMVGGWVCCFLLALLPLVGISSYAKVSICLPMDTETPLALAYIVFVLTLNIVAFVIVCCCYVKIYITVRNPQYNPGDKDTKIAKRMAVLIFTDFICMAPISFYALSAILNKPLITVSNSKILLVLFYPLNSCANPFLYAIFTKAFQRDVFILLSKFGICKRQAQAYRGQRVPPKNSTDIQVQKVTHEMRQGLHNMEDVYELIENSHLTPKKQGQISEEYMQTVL
In short: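 Agonist activity read as cAMP rise via d2/cryptate HTRF competition, 1 h room-temperature detection, in HEK293 cells expressing TSHR. Fifteen-point titrations, each run in triplicate, with a 30 min room-temperature incubation beforehand.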

[9] = qHTS assay to identify small molecule agonists of the hypoxia (HIF-1) signaling pathway - cell viability counter screen (AID 1224844; calls by dose curve; note: nearly all actives have a fitted effect of over 50% in size)
In short: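 CellTiter-Glo luminescence read-out, 30 min RT, taken in the same wells as the beta-lactamase HRE reporter assay; HRE-bla ME-180 cells, 0.5% dialyzed FBS, 17 hr compound treatment at 37C, 5% CO2.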

[10] = qHTS assay to identify small molecule agonists of H2AX (AID 1224845; active = well fitted activation curve with a large enough effect in the signal ratio in the repeat runs, not every such curve was filed as active; the % refers to the signal ratio)
In short: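 Phospho-H2AX Ser139 measured by HTRF (ex 320 nm; em 665 and 620 nm) after 24 hr antibody incubation. Compounds, 15 concentrations, 0.76% DMSO, were applied to CHO-K1 cells for 3hr at 37C before lysis.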

[11] = qHTS assay to identify small molecule agonists of the hypoxia (HIF-1) signaling pathway (AID 1224846; active = well fitted activation curve with a large enough effect in the signal ratio in the repeat runs, not every such curve was filed as active; the % refers to the signal ratio)
In short: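 Beta-lactamase FRET read-out (CCF4-AM substrate) from ME-180 cells carrying an HRE-driven bla reporter, after 17 hrs compound exposure at 37C/5% CO2. Cells were seeded at 2,000 per well in 0.5% dialyzed FBS medium and preincubated 5 hrs.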

[12] = qHTS assay to identify small molecule agonists of H2AX - cell viability counter screen (AID 1224847; calls by dose curve; note: top concentration of the series differs between compounds; nearly all actives have a fitted effect of over 30% in size)
In short: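 Compounds tested at 15 concentrations were incubated 3 hr at 37C with wild-type CHO-K1 cells; cellular ATP-based luminescence (CellTiter-Glo) indicated viability.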

[13] = qHTS assay to identify small molecule antagonists of the estrogen related receptor (ERR) signaling pathway from Tox21 library (AID 1224848); note: nearly all actives have a fitted effect of over 50% in size
In short: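 Luciferase luminescence (ONE-Glo, 30 min room temperature) was the read-out. Cells of the NTP-supplied ERR line, 2,000 per well, were given 6 h at 37 C before compound addition in DMSO and 18 h exposure at 37 C.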

[14] = qHTS assay to identify small molecule agonists of the estrogen related receptor (ERR) signaling pathway from Tox21 library (AID 1224849; calls by dose curve; note: nearly all actives have a fitted effect of over 15% in size); conditions: ERR reporter cell line, ONE-Glo luciferase, 18 h; at 92.4 µM (top of the series) unless noted
In short: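 Luminescence readout (ONE-Glo, 30 min RT) after 18 h compound exposure at 37 C of NTP-supplied ERR reporter cells; cells were plated 6 h before compound addition by pin tool.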

[15] = qHTS RealTime-Glo MT Cell Viability Assay in HepG2 cells - 24 hour (AID 1224867); note: nearly all actives have a fitted effect of over 50% in size
In short: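 Tox21 10K library screened in qHTS format on HepG2 cells carrying RealTime-Glo reagents. Compounds were added after a 5 h preincubation, and the luminescent signal from continuous culture was measured repeatedly during 40 h treatment.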

[16] = qHTS RealTime-Glo MT Cell Viability Assay in HEK293 cells - 32 hour (AID 1224868)
In short: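 Luminescence generated by NanoLuc from substrate produced by living HEK293 cells served as the viability signal. Each value reflects the reading at its stated time point during continuous 40 h compound exposure at 37 C.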

[17] = A CellTox Green Cytotoxicity Assay to monitor cytotoxicity in HEK293 cells - 0 hour (AID 1224869); note: nearly all actives have a fitted effect of over 50% in size
In short: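 Read-out: fluorescence of a cell-impermeant cyanine dye staining DNA of dead cells, proportional to cytotoxicity. HEK293, 600 cells/well with reagent, compound (23 nL DMSO) added after 5 h; reads at 0, 8, 16, 24, 32, 40 h.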

[18] = molecular target: Nuclear receptor subfamily 1 group I member 3 (Homo sapiens) (UniProt Q14994); assay: qHTS assay to identify small molecule antagonists of the constitutive androstane receptor (CAR) signaling pathway (AID 1224838);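 note: HepG2 cells stably expressing hCAR with CYP2B6 luciferase reporter stimulated by CITCO; nearly all actives have a fitted effect of over 40% in size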
Chain of Nuclear receptor subfamily 1 group I member 3 (Homo sapiens) (Q14994 whole entry, looked up): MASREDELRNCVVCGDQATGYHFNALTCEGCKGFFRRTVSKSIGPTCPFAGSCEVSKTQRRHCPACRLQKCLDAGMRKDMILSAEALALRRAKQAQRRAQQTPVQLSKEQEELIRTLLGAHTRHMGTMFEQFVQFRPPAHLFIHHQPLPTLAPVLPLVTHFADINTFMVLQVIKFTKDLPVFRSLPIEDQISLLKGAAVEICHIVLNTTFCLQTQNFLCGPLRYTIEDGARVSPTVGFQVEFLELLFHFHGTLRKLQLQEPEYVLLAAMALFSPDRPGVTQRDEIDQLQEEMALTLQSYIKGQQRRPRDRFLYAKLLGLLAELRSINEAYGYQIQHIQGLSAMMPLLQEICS
In short: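 Read-out: ONE-Glo luciferase luminescence after 30 min at room temperature. HepG2-CYP2B6-hCAR double-stable cells, compounds in 15-point titration plus 50 nM CITCO final, 24 h at 37 C/5% CO2.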

[19] = molecular target: Nuclear receptor subfamily 1 group I member 3 (Homo sapiens) (UniProt Q14994); assay: qHTS assay to identify small molecule agonists of the constitutive androstane receptor (CAR) signaling pathway (AID 1224839);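 note: HepG2 cells stably carrying human CAR and a CYP2B6 luciferase reporter; nearly all actives have a fitted effect of over 15% in size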
In short: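 Compounds tested at 15 concentrations on HepG2 cells stably harbouring hCAR and CYP2B6-2.2kb reporter constructs, co-treated with PK11195 (0.75 uM final), 24 h at 37 C; luminescent reporter signal quantified.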
% is set by controls: 0 for no effect and ±100 for the full control effect.

Cc1ncc(CSSCc2cnc(C)c(O)c2CO)c(CO)c1O
inactive: Potency [1] | Potency [2] | outcome [3] | outcome [4] | outcome [5] | Potency [6] | Potency [7] | outcome [8] | Potency [9] | outcome [10] | outcome [11] | Potency [12] | Potency [13] | activity change, positive = activation [14] 0.477% [at 42.5 µM] | outcome [15] | Potency [16] | Potency [17]

Nc1ncnc2c1ncn2Cc1c(F)cccc1Cl
inactive: Potency [1] | Potency [2] | outcome [3] | outcome [4] | outcome [5] | Potency [6] | Potency [7] | outcome [8] | Potency [9] | outcome [10] | outcome [11] | Potency [12] | Potency [13] | activity change, positive = activation [14] 0.331% [at 42.5 µM] | outcome [15] | Potency [16] | Potency [17]

NCCNC(=O)c1ccc(Cl)cn1
inactive: Potency [1] | Potency [2] | outcome [3] | outcome [4] | outcome [5] | Potency [6] | Potency [7] | outcome [8] | Potency [9] | outcome [10] | outcome [11] | Potency [12] | Potency [13] | activity change, positive = activation [14] -0.271% [at 42.5 µM] | outcome [15] | Potency [17]

CCCCCCOC(=O)CC(CC(=O)OCCCCCC)(OC(=O)CCC)C(=O)OCCCCCC
inactive: Potency [1] | Potency [2] | outcome [3] | outcome [4] | Potency [18] | Potency [19] | Potency [6] | Potency [7] | outcome [8] | outcome [10] | outcome [11] | Potency [12] | Potency [13] | activity change, positive = activation [14] -12.6% | outcome [15] | Potency [16] | Potency [17]

C=CCSCC1Nc2cc(Cl)c(S(N)(=O)=O)cc2S(=O)(=O)N1 (stereo unspecified)
inactive: Potency [1] | Potency [2] | outcome [3] | outcome [4] | Potency [19] | outcome [5] | outcome [8] | outcome [10] | outcome [11] | Potency [12] | outcome [15] | Potency [16] | Potency [17]

CC/C=C\C#N
inactive: Potency [1] | Potency [2] | outcome [3] | outcome [4] | Potency [18] | Potency [19] | outcome [8] | outcome [10] | outcome [11] | Potency [12] | outcome [15] | Potency [16] | Potency [17]

COC(C(=O)O)c1ccccc1 (stereo unspecified)
inactive: Potency [1] | Potency [2] | outcome [3] | outcome [4] | Potency [18] | Potency [19] | outcome [8] | Potency [9] | outcome [10] | outcome [11] | Potency [12] | outcome [15] | Potency [16] | Potency [17]

CC(C)N1C(=O)c2ccccc2C1=O
inactive: Potency [1] | Potency [2] | outcome [3] | outcome [4] | Potency [18] | Potency [19] | outcome [8] | Potency [9] | outcome [10] | outcome [11] | Potency [12] | outcome [15] | Potency [16] | Potency [17]

Source: PubChem BioAssay (Tox21)
